# Screening results: PubChem, National Center for Advancing Translational Sciences (NCATS)
# Shown are actives, neighbours in structure and some others; about 7.4% of the full set was active somewhere.
# SMN2 splice up: increases expression of the SMN2 splice variant | HEK293 SMN2-luciferase splicing reporter, luminescence, 30-36 h | Potency, µM (titrated, usually from 46.1 µM), without a hit: top-dose activity change, positive = activation, usual class: activators | actives 2.8% (n = 210,000) | AID 1458; further: % of control where 0% means no effect; nearly all actives have a fitted effect of over 55% in size
#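 HEK293 cells carry an SMN2 […]–luciferase reporter in which exon 7 inclusion puts luciferase in frame. Cells were plated 10-12 h before compound addition, then incubated 30-36 h at 37C. ONE-Glo luminescence was read; sodium butyrate at 4.5 mM final served as control.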
# NPC1 promoter act: NPC1 promoter activation; Huh7 NPC1 promoter luciferase reporter, 24 h; AID 485313; actives 2.4% (n = 320,000); Potency, µM (titrated, usually from 9.22 µM), inactives show at the top dose activation, hits mostly activators; further: % of control where 0% means no effect; nearly all actives have a fitted effect of over 60% in size
#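 Compounds in DMSO were transferred onto Huh7 NPC1-luciferase reporter cells pre-incubated 2 h; after 24 h at 37 °C, Amplite reagent was dispensed and luminescence recorded 10 min later.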
# ELG1 genotox: inducers of genotoxicity in HEK293T ELG1-luciferase cells; HEK293T ELG1-luciferase reporter, luminescence, 16 h; Potency, µM (top dose mostly 46 µM), inactives show at the highest dose activity change, positive = activation, actives largely listed as activators; actives 1.3% (n = 330,000); AID 504466; further: % of control where 0% means no effect; nearly all actives have a fitted effect of over 60% in size
#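 Genotoxicity was scored as increased ELG1-luciferase reporter signal, measured by ONE-Glo luminescence (30 min, room temperature). Compound or vehicle exposure of the HEK293T reporter cells lasted 16 hr at 37°C.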
# Rab9 promoter act: activators of Rab9 promoter | actives 2.8% (n = 320,000) | AID 485297 | Potency, µM (highest dose often 9.22 µM), for the others: top-dose activation, negative = inhibition, hits mostly activators | Huh7 Rab9 promoter-luciferase reporter, luminescence, 24 h; further: % of control where 0% means no effect; nearly all actives have a fitted effect of over 60% in size
#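 Cells were plated at 1500 per well in reduced-serum medium with 10% FBS and left 2 h. Compound in DMSO was then added for 24 h at 37 °C. Reporter signal was read by luminescence after 10 min with luciferase detection reagent.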
# FLuc counter: firefly luciferase modulation, counter-screen for miR-21 project | purified FLuc, Km substrates, luminescence inhibition | Potency, µM (doses to about 57.5 µM), for inactives: at the highest dose activity change, negative = inhibition, most hits filed as inhibitors | actives 6.9% (n = 360,000) | AID 588342;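 further: plate controls were vehicle for no effect and reference inhibitor for full effect; nearly all actives have a fitted effect of over 55% in size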
# Target sequence (P08659 whole entry, looked up): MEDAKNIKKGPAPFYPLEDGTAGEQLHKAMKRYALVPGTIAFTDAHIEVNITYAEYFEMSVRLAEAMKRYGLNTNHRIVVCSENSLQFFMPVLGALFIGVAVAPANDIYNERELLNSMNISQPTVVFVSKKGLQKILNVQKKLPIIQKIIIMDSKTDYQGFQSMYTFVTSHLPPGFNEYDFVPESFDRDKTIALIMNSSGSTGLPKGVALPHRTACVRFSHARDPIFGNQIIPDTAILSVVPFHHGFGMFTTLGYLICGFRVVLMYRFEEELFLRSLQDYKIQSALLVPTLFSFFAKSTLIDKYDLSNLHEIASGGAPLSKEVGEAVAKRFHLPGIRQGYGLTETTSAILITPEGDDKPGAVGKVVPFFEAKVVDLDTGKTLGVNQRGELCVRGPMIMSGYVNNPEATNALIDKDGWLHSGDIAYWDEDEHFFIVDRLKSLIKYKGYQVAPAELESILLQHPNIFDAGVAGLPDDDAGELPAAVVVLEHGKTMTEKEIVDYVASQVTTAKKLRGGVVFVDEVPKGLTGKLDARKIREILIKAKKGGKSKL
#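 Purified P. pyralis luciferase (10nM final) with 10uM D-luciferin and 10uM ATP (Km levels) in 50mM Tris acetate pH 7.5, 10mM Mg acetate, 0.01% Tween-20, 0.05% BSA; qHTS 6-point titration, ~60 µM downward; luminescence read.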
# Starred values were filed as active, the others as inactive; ? = inconclusive; nt = no result given; [ ] = remark or other dose. The call rests on the fitted dose curve; in most records, active means well fitted curve in the direction sought with a large enough effect; inconclusive means small, poorly fitted or top-dose-only effect, or another doubt; inactive means no such curve, though single readings can be large; an effect the other way counts as inactive or inconclusive. Potency means the concentration at half of the fitted maximal effect.
SMILES,SMN2 splice up,NPC1 promoter act,ELG1 genotox,Rab9 promoter act,FLuc counter
O=C(Nc1cc2c3c(c1)CC(=O)N3CCC2)c1ccc(Br)cc1,nt,0%,11%,0%,15µM*
Cc1ccc2c(c1)c1c3n2CCN(C(=O)c2cccc(C(F)(F)F)c2)C3CCC1 (stereo unspecified),-17%,nt,nt,nt,-5%
CC1CCCCN1C(=O)c1cc(-c2ccc(Br)cc2)on1 (stereo unspecified),8%,nt,nt,nt,?
CCOC(=O)c1cc(/C(C)=N/OC(=O)c2ccc(C(C)(C)C)cc2)on1,nt,0%,1%,0%,2%
O=P1(O)Oc2c(c(-c3ccccc3)cc3ccc4ccccc4c23)-c2c(-c3ccccc3)cc3ccc4ccccc4c3c2O1,4%,nt,nt,nt,nt
FC(F)(F)c1ccccc1-c1nc(Nc2ccncc2)c2ccccc2n1,14%,nt,nt,nt,nt
Cc1cc(C)nc(NC(=O)c2cc(-c3ccc4c(c3)OCO4)nc3ccccc23)c1,nt,-2%,-9%,-3%,?
COc1ccccc1Nc1nc(N)nc(CSC(=S)N2CCCCC2)n1,nt,6%,14%,21%,17µM*
COc1ccc(-c2cc(-c3ccc(C)cc3)nc3c2COc2ccccc2-3)cc1,10%,nt,nt,nt,?
CCOC(=O)c1cc(=O)n2[nH]c(-c3ccc(C)cc3)cc2n1,?,-2%,?,-1%,13µM*
O=C(c1cccs1)N1CCC(c2ccccc2)C1 (stereo unspecified),16µM*,3.2µM*,18µM*,2.8µM*,21µM*
CC(=O)Nc1ccc(C(=O)Nc2ccc3c(c2)OCCO3)cc1,nt,-2%,?,5%,15µM*
CCOc1ccc(C(=O)Nc2cccc(-c3nc4ccccc4[nH]3)c2C)cc1[N+](=O)[O-],-10%,-3%,-2%,2%,9.5µM*
CCOC(=O)c1sc2nc(NC(=O)C(C)(C)C)sc2c1C,?,0.89µM*,2.6µM*,1.3µM*,2.7µM*
CCOC(=O)c1ccc(NC(=O)N2CCc3ccccc3C2)cc1,nt,-1%,13%,18%,?
COc1ccc(-n2c(SCC(=O)Nc3cc(C)cc(C)c3)nc3c(oc4ccccc43)c2=O)cc1,0%,nt,nt,nt,-1%
COc1ccc(-c2nc(C#N)c(NCCCN3CCOCC3)o2)cc1,-21%,3%,24%,7%,?
CCC1=C2CC[C@H]3C(=O)NC(=O)[C@H]3[C@H]2[C@@]2(C)C(=NCC(=O)OC)OC(=O)N2C1=O,-12%,nt,nt,nt,nt
COc1ccc(OC(=O)c2c(C)nn(-c3ccccc3)c2C)cc1,nt,?,?,?,15µM*
O=C(NC(=S)Nc1nc(-c2ccccc2)cs1)c1ccco1,-5%,5%,-3%,-1%,?
O=C(NCCCO)c1ccc2[nH]c3ccccc3c2c1,12%,1%,11%,1%,24µM*
O=C(Nc1nccs1)c1ccc(Br)cc1,nt,2.5µM*,?,2.2µM*,9.5µM*
CCCOc1ccccc1NC(=O)Nc1ccccc1Cl,-6%,3.5µM*,-6%,2.8µM*,0%
Clc1ccc(COn2c(-c3ccc(Cl)cc3)nc3ccccc32)cc1,-24%,-4%,-2%,4%,?
COc1ccc(OC)c(CCNC(=O)C(C)n2c(C)c3cnn(-c4ccccc4)c(=O)c3c2C)c1 (stereo unspecified),-21%,nt,nt,nt,1%
SMILES,SMN2 splice up,NPC1 promoter act,ELG1 genotox,Rab9 promoter act,FLuc counter
Cc1ccc(Cl)cc1-n1nnc(-c2nsc(NC(=O)c3ccccc3Cl)n2)c1C,-25%,nt,nt,nt,12µM*
COc1ccc(Cl)cc1NC(=O)NCCn1c(=O)oc2ccc(C)cc21,-14%,nt,nt,nt,-16%
COc1ccc2c(c1OC)C(=O)N(c1cccc(C)c1)C2,14µM*,1.4µM*,2.1µM*,1.4µM*,1.5µM*
COC(=O)C1=C(C(=O)OC)[C@@H]2N(C)c3ccc(OC)cc3[C@@]23C[C@@H](C(=O)OC)N(S(=O)(=O)c2ccc(C)cc2)C3=N1,-5%[9.22 µM],nt,nt,nt,nt
COc1ccccc1C(=O)NNC(=O)c1ccccc1,nt,2.5µM*,8.2µM*,?,9.5µM*
COc1cccc(/C=C/C(=O)Nc2ccc(C(=O)Nc3cccc(S(N)(=O)=O)c3)cc2)c1OC,nt,2%,-2%,8%,?
CC(Oc1ccc(Cl)cc1Cl)c1nc(-c2ccc(NC(=O)c3ccco3)cc2)no1 (stereo unspecified),-39%,29%,?,?,15µM*
N=c1oc2ccc(Cl)cc2cc1C(=O)NC1CCCCCC1,nt,0%,7%,4%,?
N/C(=N\OC(=O)CC1CCCCC1)c1cccc([N+](=O)[O-])c1,-27%,-1%,2%,-4%,6µM*
Cc1nnc(CN(C)C(=O)c2cc(COc3ccc(F)cc3Cl)on2)o1,nt,2.5µM*,?,2.8µM*,12µM*
COc1cc(OC)cc(-c2nc(-c3ccccc3OC)no2)c1,14%,9%,8%,21%,-15%
COc1cc(OC)c(NC(=O)n2ncc3cc(Cl)ccc32)cc1Cl,nt,nt,nt,nt,4%
O=C(NC(=S)Nc1nc2ccccc2s1)c1ccco1,11µM*,?,?,?,1.5µM*
O=C(O)c1cc(-c2ccco2)nc2cc3ccccc3cc12,nt,16%,10%,22%,8.5µM*
CCC1C(=O)n2nc(-c3ccccc3)cc2N=C1C (stereo unspecified),13µM*,?,?,2.8µM*,13µM*
CCOC(=O)Nc1ccc2c(C)cc(=O)oc2c1,14µM*,?,18µM*,?,15µM*
CC(C)(C)c1ccc(OC(=O)c2cccnc2)cc1,12%,-6%,2%,-1%,12µM*
C=CCOn1c(=O)c(-c2cc3ccccc3o2)[n+]([O-])c2ccccc21,nt,?,9%,20%,?
OCCNc1ncnc2c1cnn2Cc1ccccc1,nt,1%,0%,-4%,-2%
Cc1cc(C(=O)COc2ccccc2C(N)=O)c(C)n1CC1CCCO1 (stereo unspecified),-93%,-26%,-6%,-9%,?
COc1ccc(NC(=O)Nc2ncccc2C)cc1,11µM*,?,?,?,11µM*
CCc1ccc(NC(=O)CSC2=Nc3ccccc3C3=NC(CC(=O)NCc4ccc5c(c4)OCO5)C(=O)N23)cc1 (stereo unspecified),nt,nt,nt,nt,-13%
c1ccc(Nc2nnc(-c3cccnc3)s2)cc1,nt,1µM*,?,0.4µM*,1.7µM*
COc1ccccc1C(=O)NC(=O)COC(=O)C1CC1C (stereo unspecified),nt,8%,-7%,0%,8.5µM*
COc1ccc(/C=N/N(C)c2cc(=O)n(C)c(=O)[nH]2)cc1OC,10%,0%,?,5%,17µM*
CN(C)c1ccc(CNC(=O)c2ccc(Cn3c(SCc4ccccc4)nc4cccnc43)cc2)cc1,6%,nt,nt,nt,2.7µM*
Cc1ccc2scc(N3CCCCC3)c(=O)c2c1,nt,nt,nt,nt,0.85µM*
